The assay has as its system Sonic hedgehog protein (Shh). As to the kind of experiment: small-molecule binders of Shh protein, primary screen, biochemical, small-molecule microarray, 635/667 nm fluorescence (AID 1151).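 Note: Shh protein binding to compounds spotted on small-molecule microarray slides; score combines spot fluorescence intensity with signal-to-noise across triplicate slides.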 The conditions noted are these: small-molecule microarray binding, 635 nm fluorescence; higher = more signal.
For the compound `C=CC[C@]1(C(=O)O)N=C(c2ccc(OCCCO)cc2)O[C@H]1c1ccccc1CN=[N+]=[N-]`, the composite z-score is -0.0799.
The compound `C[N+](C)(C)CCCCNC(=O)[C@H]1C[C@H]2C(=O)N3CCC[C@H]3C(=O)N2[C@H]1c1ccc(O)cc1` came in with a composite z-score of 1.86.
Next, `[N-]=[N+]=NCc1ccccc1[C@@H]1OC(c2ccc(OCCCO)cc2)=N[C@]1(Cc1ccccc1)C(=O)O`: -0.934; `CN(C)CCCN1C(=O)[C@@]2(c3ccc([N+](=O)[O-])cc3)CC(=O)N(C3CCCCC3)[C@@H]2c2ccc(CO)cc21`: -0.93.
With `CCOC1=C2C(c3ccc(C)cc3)N(S(=O)(=O)c3ccc(C)cc3)CC2n2c(=O)n(-c3ccccc3)c(=O)n2C1` (stereo unspecified), the composite z-score was found to be 0.254.
The compound `O=C1c2ccccc2[C@](Cc2ccccc2I)(C(=O)O)[C@H](c2ccc(CO)cc2)N1Cc1ccccc1C(F)(F)F` came in with a composite z-score of -0.489.
With `CCCCCCCCCCC(O)C1C=CC2C(=O)N(c3ccccc3)C(=O)C2N1Nc1ccc([N+](=O)[O-])cc1` (stereo unspecified), the composite z-score came to 0.358.
Next, `CCOC(=O)C1=CC[C@@H](c2cccc(Cl)c2)N(S(=O)(=O)c2ccc(C)cc2)[C@H]1c1ccc(C#N)cc1`: 0.741; `CCCCCCC#C[Si](O[C@H](c1ccccc1)c1cn([C@H](C)c2ccccc2)nn1)(C(C)C)C(C)C`: 0.573.
The compound `O=C(NCC(F)(F)F)[C@@H]1c2ccccc2C(=O)N(Cc2ccccc2)[C@H]1c1ccc(CO)cc1` registered a composite z-score of -0.911.
Next, `O=C1OCC=C[C@H]2OC34C=CCN(c5ccc(Cl)cc5)C(=O)[C@H]3N(CCCO)C(=O)[C@@H]4[C@@H]12` (stereo partly specified): -0.629; `CCOC(=O)N1C(c2ccc(OCCCO)cc2)=NC(C(=O)OC)N1C(=O)OCC` (stereo unspecified): 1.13; `Cc1ccc(S[C@]2(C(=O)NCC(F)(F)F)CC(=O)N(C3Cc4ccccc4C3)[C@@H]2c2ccc(CO)cc2I)cc1`: -0.703.
Take `[N-]=[N+]=Nc1ccccc1C[C@]1(C(=O)N2CCCCC2)N=C(c2ccc(OCCCO)cc2)O[C@H]1c1ccccc1N=[N+]=[N-]`: the composite z-score is 0.364.
Turning to `C=CCNC(=O)[C@H]1[C@@H]2C(=O)O[C@@H](c3ccccc3)[C@@H](c3ccccc3)N2[C@@H](c2ccc(O)cc2)[C@]12C(=O)Nc1ccc(C#Cc3ccc(OC)cc3)cc12`, the composite z-score was 0.667.
The same measure for `[N-]=[N+]=NCc1ccccc1C[C@]1(C(=O)NCc2ccccc2)COC(c2ccc(OCCCO)cc2)=N1`: -1.13; for `O=C1OCC=C[C@H]2OC34C=CCN(CCN5CCOCC5)C(=O)[C@H]3N(CCCCCCO)C(=O)[C@@H]4[C@@H]12` (stereo partly specified): 0.572; for `[N-]=[N+]=Nc1ccccc1[C@H]1OC(c2ccc(OCCCO)cc2)=N[C@@]1(CCS(=O)(=O)c1ccccc1)C(=O)N1CCOCC1`: 0.836.
Next, `COC(=O)[C@@]1(Cc2ccccc2)[C@H]2c3cc(C(=O)N(C)C)n(Cc4cc(F)c(F)c(F)c4)c3C[C@H]2CN1C(=O)c1ccccc1`: -0.578; `O=C1O[C@H](c2ccccc2)[C@H](c2ccccc2)N2[C@H]1[C@@H](C(=O)N1CCCCCCC1)[C@]1(C(=O)Nc3ccc(C#CC4=CCCCC4)cc31)[C@H]2c1ccc(O)cc1`: 2.29.
As for `[N-]=[N+]=NCc1ccccc1C[C@]1(C(N)=O)N=C(c2ccc(OCCCO)cc2)O[C@H]1c1ccccc1N=[N+]=[N-]`, the composite z-score was -0.413.
Next, `C=CCOC(=O)[C@H]1[C@@H]2C(=O)O[C@@H](c3ccccc3)[C@@H](c3ccccc3)N2[C@@H](c2ccc(OCCOC(=O)[C@H]3C[C@H]4C(=O)N[C@@H](CCCC[N+](C)(C)C)C(=O)N4[C@H]3c3ccc(O)cc3)cc2)[C@]12C(=O)Nc1ccccc12`: 1.18.
Next, `CC(C)NC(=O)[C@@]1(c2ccc([N+](=O)[O-])cc2)CC(=O)N(C(C)C)[C@@H]1c1ccc(CO)cc1`: -0.502; `COc1ccc([Si](C)(C)[C@@H]2[C@@H](CCn3cc([C@H](O)c4ccccc4)nn3)O[C@]3(C(=O)N(C)c4ccccc43)[C@H]2C)cc1`: -0.103.
Next, `COCCOC(=O)N1C(=O)[C@@]2(c3cc(C#CC4=CCCCC4)ccc31)[C@H](C(=O)N1CCN(c3ncccn3)CC1)[C@H]1C(=O)O[C@H](c3ccccc3)[C@H](c3ccccc3)N1[C@@H]2c1ccc(OCCO)cc1`: 1.04.
With `C=CCOC(=O)[C@@H]1[C@H]2C(=O)O[C@H](c3ccccc3)[C@H](c3ccccc3)N2[C@H](c2ccc(OCCOC(=O)[C@H]3C[C@H]4C(=O)N[C@@H](CC(C)C)C(=O)N4[C@H]3c3cccc(OCCO)c3)cc2)[C@@]12C(=O)Nc1ccc(I)cc12`, the composite z-score turned out to be 2.06.
The same measure for `CC(C)N1C(=O)c2ccccc2[C@](C)(C(=O)NCCCN(C)C)[C@@H]1c1ccc(CO)cc1`: 0.0142.
As to `CC(=O)NCCCC[C@@H]1NC(=O)[C@@H]2C[C@H](C(=O)NCCCCCC[N+](C)(C)C)[C@H](c3cccc(OCCO)c3)N2C1=O`, the composite z-score amounted to 2.04.
The same measure for `CCCCN1CC=CC23O[C@@H]4C=CCCOC(=O)C4[C@H]2C(=O)N(CCCO)[C@@H]3C1=O` (stereo partly specified): -0.278; for `C=CCC(OC(C)=O)[C@@H]1[C@@H](N(Cc2cc3ccccc3o2)C(=O)c2cccc3ccccc23)c2cc(OCCCO)ccc2N1C(=O)Cc1ccc(OC)cc1` (stereo partly specified): 1.16.
In the case of `C=CCN1C(=O)[C@]2(COC(c3ccc(OCCCO)cc3)=N2)Cc2ccccc21`, the composite z-score is 0.169.
For the compound `C=C[C@H](C)[C@H](OC(=O)Nc1ccc(OC)cc1)c1ccc(O)c2ccccc12`, the composite z-score came to 0.9.
`COc1ccccc1CN1C(=O)c2ccccc2[C@](Cc2ccccc2I)(C(=O)NC2CC2)[C@@H]1c1ccc(CO)cc1` registered a composite z-score of 2.06.
Consider `C=CC[C@@]1(C(N)=O)N=C(c2ccc(OCCCO)cc2)O[C@@H]1c1ccccc1N=[N+]=[N-]`, for which the composite z-score was determined as 0.821.
Compound `CCN(CC)c1ccc(N2CC=CC34O[C@@H]5C=CCOC(=O)[C@@H]5[C@H]3C(=O)N(CCCCCO)[C@@H]4C2=O)cc1` (stereo partly specified) registered a composite z-score of 0.146.
`COCCOC(=O)N1C(=O)[C@@]2(c3cc(C#CCC(C(=O)OC)C(=O)OC)ccc31)[C@H](c1ccc(OCCO)cc1)N1[C@H](c3ccccc3)[C@H](c3ccccc3)OC(=O)[C@H]1[C@@H]2C(=O)NC[C@H](O)c1ccccc1`: the composite z-score is 2.14.

These data come from PubChem BioAssay.
